For orientation: inhibition means the drop in the measured response relative to a control, in per cent.

Screen size: about 290,000 compounds; about 890 (0.31%) were called active. Rule as the data show it: active = inhibition mostly above about 52% (no sharp cut-off); inactive = mostly below about 76%. The entries come from a sample that favours actives as a whole.

This assay in a line: inhibitors of HIV fusion peptide binding, primary screen, biochemical, uHTS, fluorescence dequenching (AID 1986). The settings on record: cell-free peptide binding, 30 min, stronger effect = higher value.
[1] abbreviates: measured here: repeat confirmation average inhibition, at 18.6 µM.

Consider `COC(=O)COc1ccc(C2Nc3c(Cl)ccc(C(=O)O)c3C3C=CCC32)cc1` (configuration not stated), for which the inhibition (at 20 µM) is 62.9% (active). For `Cc1cccc(NC(=O)NC2CCCc3ccccc32)c1` (configuration not stated), the inhibition (at 20 µM) was -2.1% (inactive). For the molecule `O=C(CSc1nnc(C2CCCCC2)o1)Nc1ccccc1Cl`, the inhibition (at 20 µM) was 2.8% (inactive).

Turning to `COc1ccc(C)cc1NC(=O)c1ccccc1NS(=O)(=O)c1ccc(Cl)s1`, the inhibition (at 20 µM) is 60.5% (active). On the same count and under the same terms, next, `CC(=O)Nc1ccc2c(c1)nc(CCN1CCN(C)CC1)n2C`: -1.1% (inactive); `Cc1onc(-c2c(F)cccc2Cl)c1C(=O)OCC(=O)NC(N)=O`: -0.8% (inactive); `COC1OC(COC(=O)c2ccccc2)C(OC(=O)c2ccccc2)C1OC(=O)c1ccccc1` (configuration not stated): -0.6% (inactive). Still for that read-out and setting: next, `C=CCN(C(=O)CN1CCCCC1)c1nc(-c2ccccc2)cs1`: -1.5% (inactive); `O=C(O)CCCN1C(=O)/C(=C\C(Cl)=C\c2ccccc2)SC1=S`: 40.3% (inactive). For `N#C/C(=N\Nc1ccc(S(=O)(=O)N2CCc3ccccc32)cc1)C(N)=S`, the inhibition (at 20 µM) is 51.3% (active). The same measure, in the same setting: as for `Cc1ccc(N/C=C2\CCCCC2=O)nc1`, the figure is 0.7% (inactive).

In the case of `N#C/C=C(/N)N1CCN(c2ccc(Cl)c(Cl)c2)CC1`, the inhibition (at 20 µM) is -2.3% (inactive).

Turning to `Cc1ccc(C(=O)NCC(c2ccc(F)cc2)N2CCOCC2)cc1` (configuration not stated), the inhibition (at 20 µM) was -1.6% (inactive).

In the case of `O=C(c1ccco1)N1CCN(c2ccc([N+](=O)[O-])c(N3CCOCC3)c2)CC1`, under “at 20 µM”, the inhibition was 0.8% (inactive). Regarding `COc1cc2c(cc1OC)-c1cc3ccc4c(c3c[n+]1CC2)OCO4`, the inhibition is, setting by setting: (at 20 µM) 120% (active); under setting [1], 70.7%. Regarding `CN(c1ccccc1)c1ccc(/C=C(\CCC(=O)O)c2nc3ccccc3s2)cc1[N+](=O)[O-]`, the inhibition (at 20 µM) was 65% (active).

As to `COc1cc(/C=C2/C(=N)N3C(=NC2=O)SN=C3S(=O)(=O)C(C)C)ccc1OC(=O)c1ccco1`, the inhibition (at 20 µM) is 37.9% (inactive). `O=C(NCCCn1ccnc1)C(=O)Nc1ccccc1`: the inhibition (at 20 µM) is 0.2% (inactive). With `COc1ccc(CNc2nc3nc(-c4ccccc4)cc(=O)n3[nH]2)cc1OC`, the inhibition (at 20 µM) is 0.4% (inactive). `COc1ccc(N=C2S/C(=C\c3ccc(N4CCOCC4)o3)C(=O)N2CCc2c[nH]c3ccccc23)cc1`: the inhibition (at 20 µM) was 14.3% (inactive). On the same count and under the same terms, next, `Cn1c(=O)oc2cc(S(=O)(=O)NCc3ccc(F)cc3)ccc21`: 8.5% (inactive). Consider `COc1cc2c(cc1NC(=O)CSc1nnc(Cc3cccs3)n1C)oc1ccccc12`, for which, where the note is “at 20 µM”, the inhibition was -3.3% (inactive). Take `CCOC(=O)c1nnn(-c2nonc2N)c1CN1CCCC1`: the inhibition (at 20 µM) was -0.2% (inactive). Consider `COCCNC(=O)/C(C#N)=C/c1ccc(N2CCOCC2)o1`, for which, where the note is “at 20 µM”, the inhibition is 15.1% (inactive). With `CNC(=O)c1c(C)[nH]c(=S)c(C#N)c1-c1ccco1`, the inhibition (at 20 µM) was 4.3% (inactive).

Turning to `N#Cc1c(NC(=O)CSc2nc(N)cc(=O)[nH]2)sc2c1CCCC2`, the inhibition (at 20 µM) was 0.4% (inactive). `O=C1CCN(Cc2ccccc2)CCN1[C@H](CO)c1ccccc1`: the inhibition (at 20 µM) was 1.5% (inactive).

Turning to `CCOC(=O)c1c(-c2ccc(C)cc2)csc1NC(=O)/C(C#N)=C/c1ccc(O)c(OC)c1`, the inhibition is, setting by setting: (at 20 µM) 95% (inactive); under setting [1], 7.7%.

Regarding `CCCCCOc1ccc(/C=c2\sc3nc(=O)c(-c4ccccc4)nn3c2=O)cc1OC`, the inhibition (at 20 µM) is 51.8% (active). The same measure, in the same setting: next, `Cc1cc(N2CCCC2)ccc1/C=C1/C(=O)N(C)C(=S)N1C`: 9.5% (inactive); `O=C(CCN1C(=O)S/C(=C/c2ccccc2)C1=O)Nc1ccc(C(=O)O)c(O)c1`: 29.4% (inactive). For the molecule `CC(=O)Nc1cccc(NC(=O)CSc2ncc(-c3ccccc3)[nH]2)c1`, where the note is “at 20 µM”, the inhibition is 0.5% (inactive). As to `CCC(=O)OCc1cc2cccc(C)c2[nH]c1=O`, the inhibition (at 20 µM) was -1.9% (inactive). Take `COc1cc(-c2ccc(Nc3ccccc3C(=O)O)c(OC)c2)ccc1Nc1ccccc1C(=O)O`: the inhibition (at 20 µM) was 61% (active). Take `Nc1ccc2c(c1)C/C(=C/c1ccco1)C2=O`: the inhibition (at 20 µM) was 73.6% (active). As for `O=C(O)c1ccc(/C=C2\CCCc3c2nc2ccccc2c3C(=O)O)cc1`, the inhibition (at 20 µM) is 4.2% (inactive). On the same count and under the same terms, next, `CC(C)N1CCc2c(sc(NC(=S)NC(=O)c3ccccc3)c2C#N)C1`: 81% (active). Consider `Oc1c(C=Nc2cccc3cccnc23)sc2ccccc12`, for which the inhibition was 85.8% (active) (at 20 µM) and 50.9% under setting [1]. For the molecule `CCOC(=O)C1CCN(C(=O)c2cc3cc4ccc(OC)cc4nc3o2)CC1`, for the setting “at 20 µM”, the inhibition was -0.9% (inactive). On to `O=c1cc2c(=O)oc3cc(O)c(O)oc3c2c(O)c1O`, for which, for the setting “at 20 µM”, the inhibition was 44.6% (inactive). Still for that read-out and setting: as for `O=c1cc(C(F)(F)F)nc(-c2cccnc2)[nH]1`, the figure is -1.2% (inactive); as for `NC(=S)Nc1cc2ccccc2c2ccccc12`, -2.7% (inactive). `Cc1cc(OCC(=O)NC(Cc2ccc(Cl)cc2)C(=O)O)c2c(C)cc(=O)oc2c1` (configuration not stated): the inhibition (at 20 µM) is 4.4% (inactive). Still for that read-out and setting: as for `CCN(CC)c1ccc(/C=C(/C#N)C(=O)NC(C)C)o1`, the figure is 113% (active); as for `O=C(/C=C/c1cc([N+](=O)[O-])ccc1OC(F)F)Nc1cccc2ccccc12`, 1.3% (inactive); as for `COc1cccc(/C=N/n2c(C3CCCCC3)n[nH]c2=S)c1`, 0.5% (inactive). In the case of `N#C/C(=C\c1ccc(-c2ccc(C(=O)O)cc2)o1)C(=O)NCC1CCCO1` (configuration not stated), the inhibition (at 20 µM) is 11.9% (inactive). Still for that read-out and setting: as for `Cc1ccc(CSc2nnc(SCC(=O)N/N=C/C=C/c3ccco3)s2)cc1`, the figure is 46.7% (inactive); as for `CSCc1ccc(C(=O)NC2CC(C)(C)Cc3c2cnn3-c2ccc(F)cc2)o1` (configuration not stated), 1.2% (inactive).

The record behind these values is PubChem BioAssay AID1986 (Sanford-Burnham Center for Chemical Genomics, 2009).
